Structures can show the parent of a compound that is named as a salt.
tested on: Saccharomyces cerevisiae BY4741 SeMeCo community; assay: z-score of subpopulation abundance vs DMSO median, subpopulation auxotrophic for HM; higher = larger share of this subpopulation than in DMSO controls; settings: 10 µM; 24 h; SM minimal medium; subpopulation (auxotrophy): HM
In short: (§1)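 Four plasmids, each restoring a single auxotrophy and encoding a distinct fluorescent protein, were carried by a Saccharomyces cerevisiae BY4741 community. After overnight growth to OD600 1.0 and dilution to 0.3, 70 µl per well was grown for 24 h in minimal SM medium on 384-well plates acoustically predosed with library drugs at 10 µM final. Following paraformaldehyde fixation, automated confocal microscopy was used, with single-auxotroph fluorescent strains defining thresholds and autofluorescence correction. Subpopulation abundance was then scored as a z-score against the vehicle-well median.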

| Structure (SMILES) | z-score of subpopulation abundance |
| --- | --- |
| CO[C@@]1(NC(=O)CSC[C@@H](N)C(=O)O)C(=O)N2C(C(=O)O)=C(CSc3nnnn3C)CS[C@@H]21 [Cefminox Sodium] | -0.24 |
| CNCCCC1c2ccccc2C=Cc2ccccc21 [Protriptyline hydrochloride] | -0.42 |
| CC1CCc2c(N3CCC(O)CC3)c(F)cc3c(=O)c(C(=O)O)cn1c23 (stereo not drawn) [Nadifloxacin] | 0 |
| C[n+]1ccccc1/C=N/O [Pralidoxime chloride] | -0.08 |
| Oc1ccc(Cl)c2cccnc12 [Cloxiquine] | 26.6 |
| N[C@H]1CONC1=O [L-Cycloserine] | 3.92 |
| CCN(CC)CC#CCOC(=O)C(O)(c1ccccc1)C1CCCCC1 (stereo not drawn) [Oxybutynin chloride] | 0.06 |

tested on: Saccharomyces cerevisiae BY4741 SeMeCo community; assay: z-score of subpopulation abundance vs DMSO median, subpopulation auxotrophic for HU; higher = larger share of this subpopulation than in DMSO controls; settings: 10 µM; 24 h; SM minimal medium; subpopulation (auxotrophy): HU
In short: as §1

| Structure (SMILES) | z-score of subpopulation abundance |
| --- | --- |
| CN[C@@H]1[C@H](O[C@H]2[C@H](O[C@H]3[C@H](O)[C@@H](O)[C@H](NC(=N)N)[C@@H](O)[C@@H]3NC(=N)N)O[C@@H](C)[C@]2(O)CO)O[C@@H](CO)[C@H](O)[C@H]1O [Dihydrostreptomycin sulfate] | -0.87 |
| C=CCc1ccc(O)c(-c2ccc(O)c(CC=C)c2)c1 [Honokiol] | -1.64 |
| COCCCN1CCC(NC(=O)c2cc(Cl)c(N)c3c2OCC3)CC1 [Prucalopride] | 0.16 |
| COCC(=O)Nc1cc(Sc2ccccc2)ccc1N=C(NC(=O)OC)NC(=O)OC [Febantel] | -0.73 |
| Cc1ccsc1/C=C/C1=NCCCN1C [Morantel tartrate] | 0.3 |
| CCn1cc(C(=O)O)c(=O)c2cc(F)c(N3CCNCC3)cc21 [Norfloxacin] | -0.03 |

— the supplement of paper PMC8975748
